Consider 18 molecules from PubChem BioAssay.

Molecules are shown by their SMILES. Unmarked numbers belong to inactive results. For part of these data: Measured potencies and affinities stand elsewhere. The source made the active and inactive calls. Unless noted, the rule behind the calls is not given here.

Assay [1] in a line: antimalarial activity against Dd2 strain (AID 2302;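 active = growth inhibition above 50% at the single 2 µM test dose, taken to imply half-maximal potency below 2 µM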;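 note: 0% = DMSO untreated growth and 100% = chloroquine plus artemisinin killed control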). Conditions: P. falciparum Dd2 in RBCs, LDH growth readout, 72 h; at 2 µM; hits give high values.
A short description of assay [2]: human hepatoma cell viability loss – ATP luminescence, cytotoxicity control for P. falciparum antimalarial project, primary screen (AID 2303;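 active = inhibition above 50%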;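 note: 0% = DMSO wells and 100% = digitonin-killed cells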). Conditions: HepG2 viability, 24-48 h, at 10 µM, hits give high values.
The target in assay [3] is L-lactate dehydrogenase (Plasmodium falciparum (isolate CDC / Honduras)) (UniProt Q27743). The assay can be described thus: PfLDH activity inhibition – cell lysate, 3D7 strain, counter-screen for P. falciparum growth inhibition project (AID 2304).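 Note: 0% = vehicle and 100% = reference inhibitor.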 Conditions: P. falciparum 3D7 crude extract, LDH APAD/NBT absorbance; at 2 µM; hits give high values.
L-lactate dehydrogenase (Plasmodium falciparum (isolate CDC / Honduras)), sequence (Q27743 whole entry, looked up): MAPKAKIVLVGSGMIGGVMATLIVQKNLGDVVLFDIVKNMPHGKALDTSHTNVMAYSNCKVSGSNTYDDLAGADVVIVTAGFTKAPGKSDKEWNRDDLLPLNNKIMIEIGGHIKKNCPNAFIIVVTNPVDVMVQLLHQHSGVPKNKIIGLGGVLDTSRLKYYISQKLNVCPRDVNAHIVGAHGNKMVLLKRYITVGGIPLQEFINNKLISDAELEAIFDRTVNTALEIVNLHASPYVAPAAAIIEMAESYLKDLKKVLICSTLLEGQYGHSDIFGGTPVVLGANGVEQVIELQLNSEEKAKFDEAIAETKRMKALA
The nature of assay [4]: inhibition of 3D7 malaria parasite growth – strain 3D7 (AID 2306).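 Note: 0% = DMSO wells and 100% = chloroquine plus artemisinin control wells.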 Conditions: P. falciparum 3D7 erythrocytic growth, LDH absorbance, 72 h; at 2 µM; hits give high values.
In assay [5] the target is Calcium-dependent protein kinase 1 (Plasmodium falciparum (isolate 3D7)) (UniProt P62344). Nature of the assay: PfCDPK1 kinase inhibitors, biochemical, TCAMS library (AID 1159585; cut-off not given, nearly all actives have IC50 up to about 0.98 µM;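 note: inhibitors leave more ATP so luminescence rises with inhibition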). The following applies: recombinant PfCDPK1, Kinase-Glo ATP depletion luminescence.
Calcium-dependent protein kinase 1 (Plasmodium falciparum (isolate 3D7)), sequence (P62344 whole entry, looked up): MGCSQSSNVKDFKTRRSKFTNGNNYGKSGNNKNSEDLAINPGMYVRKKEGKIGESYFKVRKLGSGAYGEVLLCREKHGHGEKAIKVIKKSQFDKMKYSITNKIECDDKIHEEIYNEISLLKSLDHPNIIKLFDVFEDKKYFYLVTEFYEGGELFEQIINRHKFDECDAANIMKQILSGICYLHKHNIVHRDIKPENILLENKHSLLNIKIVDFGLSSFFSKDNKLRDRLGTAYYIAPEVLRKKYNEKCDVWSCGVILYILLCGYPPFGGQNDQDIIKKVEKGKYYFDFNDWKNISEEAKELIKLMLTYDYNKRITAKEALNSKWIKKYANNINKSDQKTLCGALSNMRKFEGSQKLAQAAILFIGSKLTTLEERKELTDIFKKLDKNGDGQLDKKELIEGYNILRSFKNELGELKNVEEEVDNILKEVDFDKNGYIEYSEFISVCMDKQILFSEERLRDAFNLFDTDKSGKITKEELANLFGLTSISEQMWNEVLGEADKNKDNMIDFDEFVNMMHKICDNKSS
For assay [6], the target named is Plasmodium falciparum protein kinase 6 (PK6, PF3D7_1337100) (UniProt Q8IDW1). Nature of the assay: PfPK6 kinase inhibitors, biochemical, TCAMS library (AID 1159586). Conditions: recombinant PfPK6, Kinase-Glo ATP depletion luminescence.
Plasmodium falciparum protein kinase 6 (PK6, PF3D7_1337100), sequence (Q8IDW1 1-305): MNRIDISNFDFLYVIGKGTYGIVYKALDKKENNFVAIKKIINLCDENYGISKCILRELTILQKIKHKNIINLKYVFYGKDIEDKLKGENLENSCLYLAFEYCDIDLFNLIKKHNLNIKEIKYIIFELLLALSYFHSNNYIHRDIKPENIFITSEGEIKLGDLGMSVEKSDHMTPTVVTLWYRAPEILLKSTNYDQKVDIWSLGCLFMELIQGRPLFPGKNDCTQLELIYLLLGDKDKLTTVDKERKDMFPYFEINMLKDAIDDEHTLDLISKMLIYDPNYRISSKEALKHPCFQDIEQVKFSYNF
Assay [7] has as its target Protein kinase 7 (PK7), Plasmodium falciparum 3D7 (PF3D7_0213400) (UniProt Q7YTF7). The assay can be described thus: inhibition of Plasmodium PK7 catalytic activity – biochemical, TCAMS antimalarial set, Kinase-Glo luminescence (AID 1159587). The following applies: recombinant PfPK7, Kinase-Glo ATP depletion luminescence.
The target in assay [8] is Calcium-dependent protein kinase 4 (Plasmodium falciparum (isolate 3D7)) (UniProt Q8IBS5). The assay can be described thus: PfCDPK4 kinase inhibitors, biochemical, TCAMS library (AID 1159588; cut-off not given, nearly all actives have IC50 up to about 0.91 µM). The following applies: recombinant PfCDPK4, Kinase-Glo ATP depletion luminescence.
Calcium-dependent protein kinase 4 (Plasmodium falciparum (isolate 3D7)), sequence (Q8IBS5 whole entry, looked up): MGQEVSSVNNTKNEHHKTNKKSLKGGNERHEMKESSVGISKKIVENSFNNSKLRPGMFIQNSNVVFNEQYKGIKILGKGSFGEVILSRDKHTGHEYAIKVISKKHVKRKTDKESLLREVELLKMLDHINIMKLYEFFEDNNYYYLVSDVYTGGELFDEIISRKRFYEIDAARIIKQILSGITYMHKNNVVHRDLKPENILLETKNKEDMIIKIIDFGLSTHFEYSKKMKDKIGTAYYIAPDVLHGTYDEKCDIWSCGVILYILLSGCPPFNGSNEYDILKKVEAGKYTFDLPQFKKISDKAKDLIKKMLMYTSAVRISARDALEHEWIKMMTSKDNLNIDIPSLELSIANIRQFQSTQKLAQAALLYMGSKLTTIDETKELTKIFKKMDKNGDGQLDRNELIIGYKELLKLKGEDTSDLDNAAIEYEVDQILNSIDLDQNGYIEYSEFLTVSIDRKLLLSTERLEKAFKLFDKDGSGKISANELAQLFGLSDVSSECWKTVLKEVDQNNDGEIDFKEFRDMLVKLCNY

Protein kinase 7 (PK7), Plasmodium falciparum 3D7 (PF3D7_0213400), sequence (Q7YTF7 1-343): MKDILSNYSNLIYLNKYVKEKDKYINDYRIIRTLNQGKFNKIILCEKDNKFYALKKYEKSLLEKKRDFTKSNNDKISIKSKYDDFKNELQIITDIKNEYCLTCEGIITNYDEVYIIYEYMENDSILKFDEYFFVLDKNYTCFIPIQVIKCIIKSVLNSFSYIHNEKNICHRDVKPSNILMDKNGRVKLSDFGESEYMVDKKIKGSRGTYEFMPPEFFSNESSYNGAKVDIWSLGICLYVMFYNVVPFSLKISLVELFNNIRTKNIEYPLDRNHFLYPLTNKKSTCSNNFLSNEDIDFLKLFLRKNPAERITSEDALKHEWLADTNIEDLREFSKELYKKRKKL

Regarding `COCCNCc1cccc(-c2cccc(CNC3CCN(Cc4ccccc4)CC3)c2)c1`, the growth inhibition in assay [1] is 99% (active); in assay [4] it was 101% (active). Moreover, the inhibition is 28% in assay [2] and -4% in assay [3]. Moreover, the outcome in assay [5], in assay [6], in assay [7] and in assay [8] was inactive.

Regarding `Cc1cccc2[nH]c(-c3cccc(-c4ccc(NC(=O)Nc5ccc(Cl)cc5)cc4)c3)nc12`, the growth inhibition in assay [1] was 96% (active); in assay [4], 100% (active). Also, the inhibition in assay [2] was 63% (active); in assay [3] it was 0%. Besides, the outcome in assay [5], in assay [6], in assay [7] and in assay [8] was inactive.

Take `OCC1CCN(Cc2ccc(-c3ccc(-c4nc5ccc(F)cc5[nH]4)s3)cc2)CC1`: the values for the growth inhibition in assay [1] and in assay [4] were 98% (active) and 101% (active), respectively. Moreover, the inhibition in assay [2] is 14%; in assay [3], -3%. In addition, the result in assay [5], in assay [6], in assay [7] and in assay [8] was inactive.

As for `COc1cc(F)c2ncc(Cl)c(CCN3CCC(NCc4ccc5c(c4)NC(=O)CS5)CC3)c2c1`, the growth inhibition in assay [1] is 85% (active); in assay [4], 100% (active). The inhibition was 27% in assay [2] and -6% in assay [3]. Also, the result in assay [5], in assay [6], in assay [7] and in assay [8] was inactive.

Take `CC(=O)Nc1nc(C(=O)Nc2ccc(-c3cccc(-c4nc5ccc(C(F)(F)F)cc5[nH]4)c3)cc2)cs1`: the growth inhibition was 97% (active) in assay [1] and 101% (active) in assay [4]. The inhibition is 79% (active) in assay [2] and -2% in assay [3]. Also, the outcome in assay [5], in assay [6], in assay [7] and in assay [8] was inactive.

On to `Cc1cccc2[nH]c(-c3ccc(-c4cccc(CN5CCN(CCO)CC5)c4)cc3)nc12`, for which the growth inhibition in assay [1] was 55% (active); in assay [4], 100% (active). Moreover, the inhibition in assay [2] is 20%; in assay [3], -3%. For the same molecule, the outcome in assay [5], in assay [6], in assay [7] and in assay [8] was inactive.

For `CCOC(=O)CCCOc1cc(Cc2cnc(N)nc2N)cc(OC)c1OC`, the growth inhibition was 3% in assay [1] and 97% (active) in assay [4]. The inhibition in assay [2] is 12%; in assay [3], -7%. Also, the result in assay [5], in assay [6], in assay [7] and in assay [8] was inactive.

For `CCN(CC)CCN(Cc1ccc(-c2ccc(C(F)(F)F)cc2)cc1)C(=O)Cn1cc(Cc2cnn(C)c2)c(=O)nc1/C=C/c1ccc(F)cc1`, the growth inhibition was 91% (active) in assay [1] and 96% (active) in assay [4]. Also, the values for the inhibition in assay [2] and in assay [3] were 6% and 3%, respectively. The result in assay [5], in assay [6], in assay [7] and in assay [8] was inactive.

As to `CCN(CC)CCCC(C)Nc1c2ccccc2nc2c1ccc1ccccc12` (centres undefined), the growth inhibition was 34% in assay [1] and 96% (active) in assay [4]. Further, the inhibition in assay [2] was 18%; in assay [3], 3%. Further, the outcome in assay [5], in assay [6], in assay [7] and in assay [8] was inactive.

Turning to `O=c1c2ccc(F)cc2sn1-c1ccc(Cl)cc1`, the growth inhibition is 11% in assay [1] and 98% (active) in assay [4]. The figures for the inhibition in assay [2] and in assay [3] were 8% and -2%, respectively. The result in assay [5], in assay [6], in assay [7] and in assay [8] was inactive.

Take `COc1ccc(CCn2c(C3CCCCC3)nc3oc4ccccc4c(=O)c3c2=O)cc1`: the growth inhibition is 66% (active) in assay [1] and 91% (active) in assay [4]. The inhibition in assay [2] is 12%; in assay [3], -2%. For the same molecule, the result in assay [5], in assay [6], in assay [7] and in assay [8] was inactive.

As for `Cc1ccnc2nc(C(=O)Nc3cc(C(F)(F)F)ccc3N3CCCCC3)nn12`, the growth inhibition in assay [1] is 94% (active); in assay [4], 96% (active). The inhibition in assay [2] is 7%; in assay [3], -5%. Further, the outcome in assay [5], in assay [6], in assay [7] and in assay [8] was inactive.

As for `O=C(C=Cc1ccc(Cl)c(Cl)c1)NCCCCCN1CCC(c2[nH]nc3ccccc23)CC1`, the growth inhibition was 29% in assay [1] and 99% (active) in assay [4]. The inhibition is 32% in assay [2] and 0% in assay [3]. Moreover, the outcome in assay [5], in assay [6], in assay [7] and in assay [8] was inactive.

On to `Cc1cc(NN=Cc2ccccc2F)c2cc(C(F)(F)F)ccc2n1`, for which the results for the growth inhibition in assay [1] and in assay [4] were 67% (active) and 102% (active), respectively. Besides, the inhibition is 5% in assay [2] and 2% in assay [3]. Besides, the result in assay [5], in assay [6], in assay [7] and in assay [8] was inactive.

On to `C=CCOC(=O)N1CCC(CNCc2ccc(-c3cccc(-c4nc5ccc(F)cc5[nH]4)c3)cc2)C1` (centres undefined), for which the growth inhibition was 99% (active) in assay [1] and 102% (active) in assay [4]. In addition, the inhibition in assay [2] is 26%; in assay [3], -2%. In addition, the outcome in assay [5], in assay [6], in assay [7] and in assay [8] was inactive.

As to `O=C(Nc1cccc(Cl)c1Cl)N[C@H]1CCN(CCCCCNC(=O)[C@@H]2C[C@H]2c2ccc(Cl)c(Cl)c2)C1`, the growth inhibition was -7% in assay [1] and 87% (active) in assay [4]. In addition, the values for the inhibition in assay [2] and in assay [3] were 40% and -2%, respectively. Also, the result in assay [5], in assay [6], in assay [7] and in assay [8] was inactive.

With `COc1ccc(Nc2nc(NC3CCN(Cc4ccccc4)CC3)cc(-c3ccncc3)n2)cc1`, the growth inhibition was 40% in assay [1] and 88% (active) in assay [4]. For the same molecule, the inhibition is 26% in assay [2] and 0% in assay [3]. The outcome in assay [5], in assay [6], in assay [7] and in assay [8] was inactive.

`Cc1ccc(O)cc1Nc1ccnc2cc(-c3nccs3)ccc12`: the results for the growth inhibition in assay [1] and in assay [4] were 83% (active) and 102% (active), respectively. For the same molecule, the inhibition in assay [2] was 63% (active); in assay [3], 2%. For the same molecule, the outcome in assay [5], in assay [6], in assay [7] and in assay [8] was inactive.
